Screening results as filed in PubChem BioAssay.
Sampled rows, rich in hits. Any-hit rate of the full collection: about 3.8%.
HSF1 inh: HSF1 inhibition; NIH3T3-HGL HSE-luciferase, MG132-induced, luminescence 8 h; active compounds read low; activity change, negative = inhibition, % at 7.5 µM (by protocol); 300,000 tested, 0.77% active;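 active = more than half of replicate wells show activity change below -50%, luminescence cut by over half; inconclusive = some wells, but at most half, below -50%; inactive = no replicate well below -50%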;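 note: luciferase reports HSF-1 transcriptional activity via heat shock element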
esBAF inh: inhibitors of esBAF chromatin remodeling in mouse ES cells; Bmi1-luciferase knock-in reporter, 24 h; 100% = twice the neutral-well signal; reporter increase, % at 12.5 µM; 350,000 tested, 2% active; AID 602393; in the data active = activation above about 40%; inconclusive = no clear call, values can overlap the other calls;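 note: a rise in the Bmi1 reporter signal indicates esBAF inhibition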
HSF-1 act: increases HSF-1 driven luciferase reporter signal; NIH3T3-HGL HSF-1 luciferase reporter, MG132, 8 h; 100% = twice DMSO control signal; activation, % at 9 µM; 300,000 tested, 1.7% active; AID 504408;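 active = mean replicate activation of at least 50% with a set share of replicates each reaching 50%; inconclusive = only one of those two conditions met; inactive = mean below 50% and too few replicates reaching it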
MITF TRPM1 HTS: activators of MITF-driven TRPM1 promoter activity in SK-MEL-5 cells; 300,000 tested, 0.75% active; activation, % at 12.5 µM; SK-MEL-5 TRPM1-promoter luciferase, 24 h; % of positive control, neutral wells = 0;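 active = mean activation of at least 80% with every replicate also reaching 80%; inconclusive = mean reaches 80% but some replicate falls short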
Wnt act: Wnt/beta-catenin pathway activation | AID 743398 | activation, % at 9.35 µM | Wnt/beta-catenin reporter cell assay, activator, plate reader | 300,000 tested, 1.2% active; in the data active = activation above about 30%, passing the limit was not always enough; inconclusive = no clear call, values can overlap the other calls
Of the large screens only hits and unclear results are named; the others gave an inactive call.

FC(F)(F)c1cnc(Sc2nnc(-c3cccs3)n2CC2CCCO2)c(Cl)c1 (stereo not given)	none (no result: Wnt act)
COc1cccc(NC(=O)COC(=O)c2sccc2C)c1	esBAF inh 50, MITF TRPM1 HTS 108 (no result: HSF1 inh, HSF-1 act)
COc1ccc2cc(CN(Cc3ccco3)Cc3nnnn3C3CCCCC3)c(=O)[nH]c2c1	none (no result: Wnt act)
Cc1nc2ccccc2n1CC(O)COc1ccccc1Cl (stereo not given)	Wnt act 37
CCC(=O)Nc1ccc2c(c1)C(=O)N(C)[C@H]1CC[C@H](CC(=O)NCC3CC3)O[C@@H]1CO2	none (no result: HSF1 inh, HSF-1 act, MITF TRPM1 HTS, Wnt act)
CC(=O)Nc1sc(N/N=C\c2ccccc2F)nc1-c1cccs1	none (no result: esBAF inh)
Cc1ccc(-c2cc(C(=O)N/N=C/C(Br)=C/c3ccccc3)n[nH]2)o1	HSF-1 act 121 (no result: esBAF inh)
COc1ccccc1C#Cc1ccc2c(c1)O[C@@H](CN(C)Cc1ccccc1)[C@H](C)CN([C@@H](C)CO)S2(=O)=O	none (no result: HSF1 inh, HSF-1 act, MITF TRPM1 HTS, Wnt act)
O=C(NC(=S)Nc1ccccc1)c1ccc(-c2ccccc2)cc1	esBAF inh 62
Cc1nc(-c2ccc(Cl)cc2)sc1C1(C)CC(c2ccccc2)=NO1 (stereo not given)	esBAF inh 59
C=CCn1c(SCC#N)nc2ccccc2c1=O	HSF-1 act 53 (no result: Wnt act)
CO[C@H]1CN(C)C(=O)c2cc(NC(=O)NC(C)C)ccc2OC[C@@H](C)N(CCC(F)(F)F)C[C@H]1C	none (no result: HSF1 inh, HSF-1 act, MITF TRPM1 HTS, Wnt act)
C[C@H]1CCCCO[C@@H](CN(C)C(=O)c2ccncc2)[C@@H](C)CN([C@@H](C)CO)C(=O)c2cc(NS(=O)(=O)c3ccc(Cl)cc3)ccc2O1	none (no result: HSF1 inh, HSF-1 act, MITF TRPM1 HTS, Wnt act)
CCC(=O)N(C)C[C@@H]1Oc2cc(C#CC3CCCC3)ccc2S(=O)(=O)N([C@H](C)CO)C[C@H]1C	none (no result: HSF1 inh, HSF-1 act, MITF TRPM1 HTS, Wnt act)
Cc1ccc(C(=O)/C=C/c2ccc3c(c2)OCCO3)c(O)c1	none (no result: esBAF inh)
CCOC(=O)CC(=O)CSc1nc(-c2cccnc2)ccc1C#N	esBAF inh inconclusive
COC(=O)C(c1ccccc1)C1(O)CC(C)N(C)CC1C (stereo not given)	HSF1 inh -76
O=c1[nH]cccc1-c1nc2ccccc2[nH]1	none
CCCC(=O)Nc1ccc2c(c1)C(=O)N(C)[C@H]1CC[C@@H](CC(=O)NCCc3ccccc3)O[C@@H]1CO2	none (no result: HSF1 inh, HSF-1 act, MITF TRPM1 HTS, Wnt act)
O=C(NCC(c1ccco1)N1CCOCC1)c1ccccc1 (stereo not given)	none
COc1ccccc1NC(=O)C(=O)N/N=C/c1cccs1	esBAF inh 76
CC(=O)n1cc(C(C[N+](=O)[O-])SCCN)c2ccccc21 (stereo not given)	HSF-1 act 59 (no result: esBAF inh, MITF TRPM1 HTS, Wnt act)
O=C(/C=C/c1ccccc1)c1ccccn1	none
CCCOc1ccc(-c2cnc(SCC(N)=O)nc2N)cc1	none
CC(C)=CCC/C(C)=C/CNC(=O)C[C@H]1C[C@H](C(=O)N2CCCCC2)[C@@]2(CCc3ccccc3)c3[nH]c4cc(CCC(=O)N(C)C)ccc4c3CCN2C1=O	esBAF inh 52.3 (no result: HSF1 inh, HSF-1 act)
Cc1noc(C)c1S(=O)(=O)Nc1ccc2c(c1)C(=O)N([C@@H](C)CO)C[C@@H](C)[C@@H](CN(C)C(=O)CCCN(C)C)OCCCC[C@@H](C)O2	none (no result: HSF1 inh, HSF-1 act, MITF TRPM1 HTS, Wnt act)
CCCN(C)C[C@H]1OCCCC[C@H](C)Oc2ccc(NS(=O)(=O)c3c(C)noc3C)cc2C(=O)N([C@@H](C)CO)C[C@H]1C	none (no result: HSF1 inh, HSF-1 act, MITF TRPM1 HTS, Wnt act)
Nc1[nH]n(-c2ccccc2)c(=O)c1N=Nc1ccccc1	esBAF inh 53.9, Wnt act 55.0
COc1cc(OC)c(C2=Nc3ccc(Br)cc3C(c3ccccc3)N2CC(=O)NN)cc1OC (stereo not given)	Wnt act 37 (no result: esBAF inh)
COc1ccc(CNC(=O)c2ccc(N3CCOCC3)c([N+](=O)[O-])c2)cc1	none (no result: esBAF inh)
C[C@@H]1CCCCO[C@H](CN(C)C(=O)CCC(F)(F)F)[C@@H](C)CN([C@@H](C)CO)C(=O)c2cc(NC(=O)CCCN(C)C)ccc2O1	none (no result: HSF1 inh, HSF-1 act, MITF TRPM1 HTS, Wnt act)
C/C(=C\C(=O)Nc1cc(C)on1)c1ccccc1	esBAF inh inconclusive, MITF TRPM1 HTS 82 (no result: Wnt act)
Cc1ccc(/C=N/Nc2nc3ccccc3[nH]2)s1	HSF-1 act 452, Wnt act 156 (no result: esBAF inh)
O=c1c2ccccc2oc2cc(Br)ccc12	esBAF inh 71 (no result: HSF1 inh, HSF-1 act)
Cc1ccccc1NC(=O)N1C2CCCC1CC(NC(=O)C1CC1)C2 (stereo not given)	HSF1 inh -69.9
COc1ccc(NC(=O)c2oc3ccccc3c2NC(=O)C2CCCO2)cc1OC (stereo not given)	esBAF inh 63
O=S(=O)(/N=C(/Nc1nc2ccccc2s1)c1ccccc1)c1ccccc1	esBAF inh 66, Wnt act 50 (no result: HSF1 inh, HSF-1 act)
Cc1cc(C)c2nc(N3CCCC(C(=O)NC4CCCC4)C3)sc2c1 (stereo not given)	esBAF inh 58
CS(=O)(=O)N1CCc2cc(C(=O)Nc3ccc(Br)cc3)ccc21	esBAF inh 47.6
CC(Sc1ccccc1)C(=O)NCCc1ccccc1 (stereo not given)	esBAF inh 63.3 (no result: MITF TRPM1 HTS)
